# Hits are enriched below; roughly 2.4% of the tested compounds scored in any of these assays.
# HepG2 viability: HepG2 cytotoxicity, counter-screen for TGF-b inhibitors; 0.76% of 410,000 active; Potency, µM (top dose mostly 46.1 µM), without a hit: at the top dose activity change, negative = cytotoxicity, most hits filed as cytotoxic; HepG2 CAGA-GFP viability, ATP luminescence, 18 h
#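 CellTiter-Glo luminescence gave cytotoxicity after 18 hours at 37 degrees C. The cells were HepG2 CAGA-GFP in 1% FBS DMEM, stimulated with 500 pg/mL TGF-beta after compound addition. %Activity was normalised to no-cell wells (complete cell-killing) and DMSO (no toxicity), and curves were fitted and classified.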
# Apoferritin bind: binds horse apoferritin like a general anesthetic; 0.074% of 350,000 active; apoferritin/1-aminoanthracene competitive binding, fluorescence; Potency, µM (highest dose often 77.5 µM), inactives show at the top dose activity change, negative = displacement, usual class: inhibitors; AID 485281; further: on the % scale 0 is the no-effect control and ±100 the full control effect; nearly all actives have a fitted effect of over 20% in size
# Target sequence (P02791 2-175 limits assumed): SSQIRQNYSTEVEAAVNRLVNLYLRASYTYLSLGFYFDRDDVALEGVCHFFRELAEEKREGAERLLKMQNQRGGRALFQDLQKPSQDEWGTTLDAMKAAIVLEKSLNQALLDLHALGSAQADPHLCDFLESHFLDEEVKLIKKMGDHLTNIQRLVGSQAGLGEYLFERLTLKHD
#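 Apoferritin-based anesthetic binding model; compound displacement of fluorescent 1-AMA measured as endpoint fluorescence after 10 minutes at room temperature, scaled to free-ligand and complex controls.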
# TGFb inhibitor: blocks TGF-b signaling. HepG2 CAGA-GFP TGF-b/SMAD3 reporter, GFP fluorescence, 18 h; TGF-beta stimulated, 500 pg/mL final. Potency, µM (titrated, usually from 46.1 µM), without a hit: at the top dose activity, negative = inhibition, actives largely listed as inhibitors. 1.2% of 410,000 active. AID 588855; further: on the % scale 0 is the no-effect control and ±100 the full control effect; nearly all actives have a fitted effect of over 65% in size
#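 Inhibition was scored as loss of TGF-beta-induced (500 pg/mL final, 18 hours, 37 degrees C) GFP in HEPG2 cells carrying a CAGA-GFP reporter, in DMEM with 1% FBS. Well GFP was summed per cell; Activity was normalised to unstimulated and stimulated DMSO wells, then concentration-response fitting.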
# S2 tox: viability counter-screen for ATXN expression inhibitors; S2 cells (HEK-293 line with an ATXN2-luciferase reporter) viability, CellTiter-Fluor protease fluorescence, 24 h; AID 651635; 0.49% of 400,000 active; Potency, µM (titrated, usually from 56.7 µM), actives largely listed as cytotoxic; further: nearly all actives have a fitted effect of over 40% in size
# ATXN2 expr inh: inhibitors of ATXN2 expression; Potency, µM (titrated, usually from 57 µM), for inactives: at the highest dose activity change, negative = inhibition, hits mostly inhibitors; 0.72% of 360,000 active; HEK-293 ATXN2-luciferase reporter, luminescence, 24 h; AID 1745845; further: on the % scale 0 is the no-effect control and ±100 the full control effect; nearly all actives have a fitted effect of over 55% in size
#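 ATXN2-luciferase reporter cells (luciferase flanked by upstream and downstream ATXN2 gene portions) were treated 24 h at 37 °C with compounds at up to 57 uM. SteadyGlo luminescence gave expression; GF-AFC fluorescence gave viability.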
# Active calls of the source: *; i = inactive; ? = inconclusive; . = not tested or not shown; [ ] = remark or other dose. The call rests on the fitted dose curve; in most records, active means well fitted curve in the direction sought with a large enough effect; inconclusive means small, poorly fitted or top-dose-only effect, or another doubt; inactive means no such curve, though single readings can be large; an effect the other way counts as inactive or inconclusive. Potency means the concentration at half of the fitted maximal effect.
SMILES,HepG2 viability,Apoferritin bind,TGFb inhibitor,S2 tox,ATXN2 expr inh
CCCCC[C@H](C)N1C[C@H](COCc2ccccc2)Oc2cc(N3CC[C@H](O)C3)ccc2S1(=O)=O,.,.,.,?,-14%
Cc1ccc(N=C(NOCc2ccc(Cl)cc2Cl)c2nonc2N)c(C)c1,-45%,-15%,16µM*,i,-37%
O=C(NCCO)c1cccc(-c2cnc3c(Nc4cccc(OC(F)(F)C(F)F)c4)nccn23)c1,-58%,.,?,32µM*,?
Cc1ccc(SCC(=O)OCC(=O)N(CC(C)C)c2c(N)n(Cc3ccccc3)c(=O)[nH]c2=O)cc1C,-156%,.,18µM*,i,-19%
COc1ccc(C(=O)NC(=S)Nc2ccc(CN3CCOCC3)cc2)cc1Br,-54%,-1%,11µM*,?,.
COc1ccc(C2C=C3CNS(=O)(=O)C3CC2OC(=O)c2ccc(C(F)(F)F)cc2)cc1 (stereo not drawn),-88%,-20%,14µM*,.,.
CCC(O)CNC(=O)c1cnn(-c2nccc(-c3cc(C)sc3C)n2)c1C1CC1 (stereo not drawn),.,.,.,i,.
CCCC(c1nnnn1Cc1ccc(OC)cc1)N1CCC(C(N)=O)CC1 (stereo not drawn),-10%,-8%,-16%,i,-11%
COc1cc(/C=N/OCC(=O)NC23CC4CC(CC(C4)C2)C3)ccc1OCc1ccccc1,4%,11%,20µM*,i,13%
Cc1nn(Cc2c(F)c(F)c(F)c(F)c2F)c(C)c1NC(=O)c1ccc(COc2ccc(Cl)cc2Cl)o1,-5%,0%,?,i,20µM*
COc1ccc(OCc2nnc3n2N=C(c2ccc(Br)cc2)CS3)cc1,-6%,14µM*,1%,?,?
COc1c(Cl)cc(-c2noc(C)c2C(=O)NC(C)C)cc1Cl,-31%,-4%,18%,i,8%
Oc1ccc(-c2csc(-c3c[nH]c4ccccc34)n2)c(O)c1,-12%,42%,-30%,i,142%
O=C(/C=C\c1ccccc1)NCC(=O)N/N=C/c1ccc(O)cc1O,-14%,?,-2%,i,18µM*
NCC1CCN(c2nc3ccccc3c3c2CCCC3)CC1,13µM*,.,?,28µM*,?
CCCCNC(=S)NCC(c1ccccc1)c1c[nH]c2ccccc12 (stereo not drawn),-21%,-15%,?,?,?
CNc1ccc(/C=C2\C=Cc3ccccc32)cc1I,-23%,.,0%,.,.
[O-][n+]1c2ccccc2cc2ccccc21,-5%,.,11µM*,i,?
CS(=O)(=O)c1ccc(C(=O)OCC(=O)N2CC(=O)Nc3ccccc32)cc1[N+](=O)[O-],2%,.,0%,.,.
CC1=C(C(=O)OC(C)C)C(c2ccc(Cl)cc2)n2c(s/c(=C\c3ccc(OCC(=O)O)cc3)c2=O)=N1 (stereo not drawn),-1%,?,18%,.,.
CC1CCCCN1C(=O)COC(=O)CSc1ccc(C(N)=O)cc1[N+](=O)[O-] (stereo not drawn),12%,.,16%,i,-7%
CCCNC(=O)C1(C)CCN(CCC(=O)c2ccc(Br)cc2)C1 (stereo not drawn),-82%,.,?,i,-12%
COc1ccc(Nc2c(-c3cccc(O)c3)nc3cnccn23)cc1,-10%,-6%,6.3µM*,i,6%
COc1ccc(C(=O)/C=C2/C(=O)Nc3ccccc32)c(OC)c1,10µM*,1%,13µM*,i,-13%
CC1(Cc2ccc3c(c2)OCO3)C(=O)Nc2ccc(-c3cccc(C(F)(F)F)c3)cc21 (stereo not drawn),18µM*,.,?,?,?
SMILES,HepG2 viability,Apoferritin bind,TGFb inhibitor,S2 tox,ATXN2 expr inh
O=Cc1ccc2ccc3cccnc3c2n1,-20%,-6%,?,i,0%
CCOCC(=O)OCC(=O)NC12CC3CC(CC(C3)C1)C2,6%,?,2%,i,-2%
CCCCC(=O)N(C)c1c(CC)nc2c(OCCOc3ccccc3)cccn12,-10%,.,-10%,i,-35%
CSc1ccc(/C=N\Nc2nncn2N)cc1,-144%,-16%,?,?,.
COC(=O)C/C=C\[C@@H](C)[C@@H](/C=N\OC[C@@H]1O[C@H](c2ccccc2)C=C[C@@H]1Oc1ccc(OC)cc1)NS(=O)(=O)c1ccc(C)cc1,.,-5%[15.3 µM],.,.,.
Cc1ccnc2c(O)cccc12,4µM*,.,3.5µM*,.,.
O=C(Nc1cccc(C(=O)OCc2cc(=O)n3c4c(sc3n2)CCCC4)c1)c1ccc(Cl)cc1,-31%,0%,10µM*,.,.
C=CC[C@@H]1C=C[C@H](Oc2ccc(C)cc2)[C@H](COC(=O)NCc2cccc3ccccc23)O1,.,-1%[15.3 µM],.,.,.
CN(C)c1ccc(/C=C2\CCc3ccccc32)cc1,-27%,.,0%,.,.
CC(C(=O)N1CCN(Cc2ccc3c(c2)OCO3)CC1)n1cc([N+](=O)[O-])cn1 (stereo not drawn),7%,-6%,?,i,6%
CCn1c(=O)c2cc(C(=O)NCc3cc(OC)ccc3OC)sc2c2ccccc21,-28%,-7%,2.5µM*,i,-8%
CNC(=O)c1[nH]cnc1C(=O)N[C@@H](Cc1ccccc1)C(=O)OC(C)(C)C,-9%,?,-6%,i,-4%
CCOC(=O)C=C[C@H](C[C@@H]1CCNC1=O)NC(=O)[C@@H](CC(=O)[C@@H](NC(=O)c1cc(C)on1)C(C)C)Cc1ccc(F)cc1,.,.,.,.,13%
O=C(C=P(c1ccccc1)(c1ccccc1)c1ccccc1)c1ccccc1-c1ccccc1C(=O)C=P(c1ccccc1)(c1ccccc1)c1ccccc1,1.6µM*,.,1µM*,.,?
CC(C)C[C@H](NC(=O)c1[nH]cnc1C(=O)Nc1ccccc1)C(=O)OC(C)(C)C,-121%,?,16µM*,?,?
CS(=O)(=O)c1ccc(C(=O)OCC(=O)N2CCN(CCC3CCCCC3)CC2)cc1[N+](=O)[O-],3.2µM*,.,4µM*,?,3.5µM*
CCOc1ccc2nc(NC(=O)c3cc(=O)c4cc(C)cc(C)c4o3)sc2c1,-13%,-7%,-12%,i,5%
Cc1cccc(C(=O)N2CCC(=O)N([C@H](COCc3cccc(C(F)(F)F)c3)Cc3ccccc3)CC2)c1,.,5%,.,32µM*,?
Cc1ccc(SCC(CC(C)C)N2CCN(C)CCC2=O)cc1 (stereo not drawn),-21%,-2%,-7%,.,.
C#CCNC(=O)C1=C[C@@H](c2coc3ccccc3c2=O)C[C@@H](OCc2ccc(CO)cc2)O1,-11%,-3%,?,i,-7%

# Screening results (PubChem)
